A selection: hits, their analogues and other compounds. The true share with any hit is near 3.6%.
mHTT-CaM PPI inh – disrupts binding of mutant huntingtin to calmodulin | P42858 | AlphaScreen His-mHTT/GST-CaM binding, luminescence | inhibition, % at 15 µM | 3.6% of 190,000 active
Pf apPOL block – Pf-apPOL DNA polymerase inhibition; Recombinant Pf-apPOL, molecular beacon fluorescence, 1.5 h; inhibition, % at 10 µM; 0.25% of 210,000 active; AID 1794808
Numbers stand for hits; . = inactive; / = no result given; ! = not confirmed by another sample. No stated cut-off is given here; in the data, active means inhibition above about 50%; inactive means the rest.

SMILES | mHTT-CaM PPI inh | Pf apPOL block
CC(C)Cn1c(=O)c(N2CCC(NC(=O)NCCc3ccccc3)CC2)nc2ccccc21 | . | .
CCN1CCN(c2ncc3c(n2)CCN(Cc2cc(F)cc(F)c2)C3)CC1 | . | .
Cc1ccc2nc(NC(=O)C3CC(=O)N(CCc4c[nH]c5ccc(C)cc45)C3)sc2c1 (stereo unspecified) | 88 | .
O=C(CSc1ccc(-c2cccnc2)nn1)Nc1ccc2c(c1)OCO2 | . | .
COc1ccc(C=C2Oc3cc(C)cc(O)c3C2=O)c(OC)c1OC | 75 | .
COc1cc(Br)c(CNc2cc(C)ccc2C)cc1OC | . | .
COc1ccc2oc(=N)c(-c3nc4ccccc4[nH]3)cc2c1 | . | .
O=C(Cc1cccc(F)c1)Nc1nnc(C2CC(=O)N(c3ccc(F)cc3)C2)o1 (stereo unspecified) | 73.9 | .
CCCCNC(=O)c1cccc(C2CCCN(C(=O)Nc3ccc(OCC)cc3)C2)c1 (stereo unspecified) | . | .
Cc1ccc(C)c(N2CCC(C(=O)Nc3cccc(C(F)(F)F)c3)C2=O)c1 (stereo unspecified) | 79 | .
O=C1C(=Cc2ccc(C(F)(F)F)cc2)CSc2sccc21 | / | .
CN(C)c1ccc(NC(=O)C2CC(=O)N(c3ccc(Br)cc3)C2)cc1 (stereo unspecified) | . | .
CC(C)CC1NC2(CCN(C(=O)C3CCC3)CC2)N(Cc2ccccc2)C1=O (stereo unspecified) | . | .
O=C(CSc1c(-c2ccccc2)c2cc(Cl)ccc2[nH]c1=O)Nc1ccc(F)cc1 | . | .
CCC1CCCCN1CCNC(=O)c1ccc(-c2ccnc(N3CCCC3)n2)cc1 (stereo unspecified) | . | .
COc1cc(C(=O)N2CCC(Cn3ccnc3)CC2)cc(OC)c1OC | . | .
O=C(CSCc1ccccc1)N1CCN(c2ccc(-c3cccs3)nn2)CC1 | . | .
CCOc1ccc(N2C(=O)CS/C2=C(\C(Cl)=C(Cl)Cl)[N+](=O)[O-])cc1 | 57 | .
CCCCC(=O)NC(c1ccco1)c1cc(Cl)c2cccnc2c1O (stereo unspecified) | 66 | .
COc1ccc(NC(=O)C2CCc3sc(C(=O)N4CCCCC4)cc3C2)c(OC)c1 (stereo unspecified) | 57 | .
CC(=O)N1N=C(c2ccc(Br)cc2)CC1c1ccc(Br)cc1 (stereo unspecified) | . | .
CCc1csc(-c2ccc(N3CCN(C(=O)c4ccc(F)c(F)c4)CC3)nc2)n1 | . | .
COc1ccc(NC(=O)c2oc3ccccc3c2NC(=O)c2cccs2)cc1OC | . | .
O=C1c2ccc(Cl)cc2C(=O)N1c1cccc(O)c1 | . | .
O=C1C(=O)N(Cc2ccc(Cl)c(Cl)c2)c2ccc(Br)cc21 | 100.0 | .
SMILES | mHTT-CaM PPI inh | Pf apPOL block
COc1ccc(CC(=O)N2CCc3c(c(C(=O)NCc4ccccc4)nn3C)C2)cc1 | 61 | .
CCN(CCNC(=O)c1ccc2[nH]c3c(c2c1)CN(C(C)=O)CC3)c1ccccc1 | 67.6 | .
CCN(CC)CCNC1CCCc2c1[nH]c1ccc(C)cc21 (stereo unspecified) | . | .
COc1ccc(-c2ncc3c(n2)CCN(C(=O)Nc2ccc(Cl)cc2)C3)cc1 | . | .
CC(C)(O)C#Cc1ccc(C=NO)cc1 | / | .
O=C1c2ccccc2NC(c2cc3c(cc2[N+](=O)[O-])OCO3)N1c1ccccc1 (stereo unspecified) | 90! | .
Cc1ccc(CNc2ccc3c(c2)OCO3)cc1 | 100.5 | .
CCC(=O)N1CCCC(c2ccnc(-c3ccc(F)cc3)n2)C1 (stereo unspecified) | 76 | .
CCNC(=O)c1cc(C)nc2c(C)cc(C)cc12 | . | .
CCC(=O)Nc1cccc(-c2noc(C3CCCN(C(=O)c4cc5ccccc5[nH]4)C3)n2)c1 (stereo unspecified) | 59 | .
Cc1ccc(NC(=O)Cc2nc(-c3ccccc3)n[nH]2)c(C)c1 | . | .
Cc1cccc(C(=O)N2CCN(c3ccc(Cl)cc3C)C(=O)C2C)c1 (stereo unspecified) | . | .
Cc1noc(C)c1CNC(=O)NC1CCCCC1 | . | .
COc1ccc(C(=O)NC(c2ccccc2)c2ccccc2)cc1OC | . | .
CCc1onc(C)c1C1CCCN1C(=O)NCC(=O)OC (stereo unspecified) | . | .
CCCCOc1ccc(C(=O)NCCC(=O)O)cc1 | . | .
COc1cc(C2CC(=O)C3=C(C2)Nc2ccccc2NC3c2ccc(C)cc2)cc(OC)c1OC (stereo unspecified) | . | .
Cc1ccc(NC(=O)c2nnn3c2COC(c2ccc(C)cc2)C3)cc1 (stereo unspecified) | . | .
CCc1cc(-c2n[nH]c(C)c2Oc2ccc(F)cc2)c(O)cc1O | 100 | .
Cc1cccc(NC(=O)c2c(O)c3cccc4c3n(c2=O)CC4)c1C | . | .
CCCC(CCC)C(=O)Oc1cc(C)[nH]c(=O)c1[N+](=O)[O-] | 87.3 | .
COC(=O)C(C#N)=C1C(=O)Nc2ccccc21 | / | .
O=C(Nc1c(-c2ccccc2)nc2ccccn12)c1cccnc1 | . | .
COc1ccccc1C1CC(c2c(-c3ccccc3)c3cc(Br)ccc3[nH]c2=O)=NO1 (stereo unspecified) | . | .
Cc1ccc(N2C=C(C(=O)N3CCCC3)S(=O)(=O)c3ccccc32)cc1F | . | .
SMILES | mHTT-CaM PPI inh | Pf apPOL block
Cc1cc(C)c(-n2c(O)c(C=C3C=Nc4ccccc43)c(=O)[nH]c2=O)c(C)c1 | 100 | .
C=CCn1c(=O)c(-c2nc(-c3cccc(C)c3)no2)c(O)c2ccccc21 | . | .
Cc1cccc(C2=NN(c3ccc(Br)cc3)[C@@H](C(=O)N3CCOC3=O)[C@@H]2c2ccccc2)c1 | . | .
COC(=O)C(C)OC1C(NC(C)=O)C(OCc2ccccc2)OC2COC(C)(C)OC21 (stereo unspecified) | . | .
CC(Oc1ccccc1F)C(=O)NCCOc1ccc(-c2ccccn2)nn1 (stereo unspecified) | 100.3 | .
COc1ccc(NC(=O)N2CCc3c(c(COc4ccccc4)nn3C)C2)c(C)c1 | . | .
CN(Cc1ccccc1)C(=O)c1cc2n(n1)C(C(F)(F)F)CC(c1ccccc1)N2 (stereo unspecified) | 53.0 | .
Cc1cccc(-c2noc(C3CCCN3C(=O)COc3ccc(Cl)cc3C)n2)c1 (stereo unspecified) | 76 | .
CC(=O)N(Cc1ccc2c(c1)CN(C(=O)C(C)(C)C)CCO2)c1ccc(C)cc1 | 73 | .
COc1ccc(C)cc1NC(=O)N1CCCC2(C1)Nc1ccccc1NC2=NC(C)(C)C (stereo unspecified) | 71.9 | .
Cc1ccc(S(=O)(=O)NCCC2CCN(C(=O)c3ccccc3)CC2)c(C)c1 | 53 | .
O=C(c1ccsc1)N1CCc2c(nc(-c3ccc(F)cc3)[nH]c2=O)C1 | . | .
COc1ccc(-c2nc3ccc(C)cn3c2NC(=O)C(Cl)Cl)cc1OC | 52 | .
COc1ccccc1CN1CCc2nc(SCc3ccc(F)cc3)[nH]c(=O)c2C1 | . | .
